Assay [1] in a line: anti-His antibody binders, primary screen, artefact control for SMM control protein annotation, biochemical, small-molecule microarray, 635 nm fluorescence (AID 1128).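 Also: score merges feature fluorescence with signal-to-noise for each printed compound spot.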 Particulars: anti-His Alexa647 antibody binding, higher = more signal.
The test system of assay [2] is Human papillomavirus type 1a E7 protein (residues 1-88). As to the kind of experiment: HPV1a E7 small-molecule binders, primary screen, biochemical, small-molecule microarray, residues 1-88, 635 nm (AID 1129). Particulars: small-molecule microarray binding, fluorescence 635 nm; higher = more signal.
The target of assay [3] is Focal adhesion kinase 1 (Homo sapiens) (UniProt Q05397). Briefly: small-molecule microarray binders of FAK, primary screen, biochemical, 635/667 nm fluorescence, BSA, DTT (AID 1130).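 Also: composite of spot emission at 667 nm and signal to noise over triplicate slides.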 The note with it: PTK2 binding, 635 nm fluorescence, higher = more signal.
Chain of Focal adhesion kinase 1 (Homo sapiens) (Q05397 whole entry, looked up): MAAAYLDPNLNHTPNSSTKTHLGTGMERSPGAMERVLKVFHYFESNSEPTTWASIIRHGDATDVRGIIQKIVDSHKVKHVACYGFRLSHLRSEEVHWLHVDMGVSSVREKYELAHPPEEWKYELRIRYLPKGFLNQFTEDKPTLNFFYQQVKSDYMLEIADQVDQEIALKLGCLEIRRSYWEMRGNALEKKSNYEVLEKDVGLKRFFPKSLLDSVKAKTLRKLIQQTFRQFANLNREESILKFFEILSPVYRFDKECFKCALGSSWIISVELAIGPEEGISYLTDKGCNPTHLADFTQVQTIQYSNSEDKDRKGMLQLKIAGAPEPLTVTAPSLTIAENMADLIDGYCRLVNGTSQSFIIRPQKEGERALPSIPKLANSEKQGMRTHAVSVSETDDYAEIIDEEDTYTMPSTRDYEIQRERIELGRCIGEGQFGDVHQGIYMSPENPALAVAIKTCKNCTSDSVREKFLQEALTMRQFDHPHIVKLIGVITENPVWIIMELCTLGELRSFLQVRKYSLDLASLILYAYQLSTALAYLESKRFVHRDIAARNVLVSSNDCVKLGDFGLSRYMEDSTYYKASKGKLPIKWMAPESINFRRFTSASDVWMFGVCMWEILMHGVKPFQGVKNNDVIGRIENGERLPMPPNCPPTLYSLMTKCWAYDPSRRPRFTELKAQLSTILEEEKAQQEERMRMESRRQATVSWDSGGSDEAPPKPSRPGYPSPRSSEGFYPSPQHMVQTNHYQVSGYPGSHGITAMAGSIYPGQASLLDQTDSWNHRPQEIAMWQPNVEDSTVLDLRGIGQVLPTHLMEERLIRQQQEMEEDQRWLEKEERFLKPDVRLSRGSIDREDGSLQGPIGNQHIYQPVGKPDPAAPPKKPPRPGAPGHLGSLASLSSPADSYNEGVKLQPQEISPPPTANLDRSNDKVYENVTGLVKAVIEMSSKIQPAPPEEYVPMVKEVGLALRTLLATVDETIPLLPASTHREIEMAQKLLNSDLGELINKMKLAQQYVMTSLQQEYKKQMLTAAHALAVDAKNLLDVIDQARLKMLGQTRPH
Assay [4] deals with Fibrinogen (Alexa647-labelled). Briefly: fibrinogen binders on compound microarrays, profiling panel, artefact control for SMM control-protein annotation, biochemical, small-molecule microarray, 635/667 nm fluorescence (AID 1131).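 Also: z-score merges 667 nm fluorescence with per-spot signal-to-noise over triplicate slides.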 The note with it: fibrinogen-A647 binding fluorescence, higher = more signal.
For assay [5], the target named is Follistatin (Homo sapiens) (UniProt P19883). As to the kind of experiment: follistatin binders on small-molecule microarrays, primary screen, biochemical, small-molecule microarray, 635/667 nm fluorescence (AID 1132). Particulars: FST binding, 635 nm fluorescence, higher = more signal.
Chain of Follistatin (Homo sapiens) (P19883 whole entry, looked up): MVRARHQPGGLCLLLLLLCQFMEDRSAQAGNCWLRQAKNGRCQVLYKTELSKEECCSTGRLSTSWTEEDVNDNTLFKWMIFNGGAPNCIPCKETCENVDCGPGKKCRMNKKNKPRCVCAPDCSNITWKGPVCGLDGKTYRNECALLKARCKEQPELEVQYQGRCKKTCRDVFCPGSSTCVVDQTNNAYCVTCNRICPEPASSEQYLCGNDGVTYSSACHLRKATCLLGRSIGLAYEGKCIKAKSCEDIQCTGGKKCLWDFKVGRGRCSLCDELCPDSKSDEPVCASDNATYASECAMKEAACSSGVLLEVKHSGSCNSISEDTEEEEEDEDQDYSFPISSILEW
In assay [6] the target is Fibroblast growth factor 2 (Homo sapiens) (UniProt P09038). As to the kind of experiment: FGF2 binders on small-molecule microarrays, primary screen, biochemical, small-molecule microarray, 635/667 nm fluorescence (AID 1133). Particulars: small-molecule microarray binding, FGF2, fluorescence 635/667; higher = more signal.
Chain of Fibroblast growth factor 2 (Homo sapiens) (P09038 whole entry, looked up): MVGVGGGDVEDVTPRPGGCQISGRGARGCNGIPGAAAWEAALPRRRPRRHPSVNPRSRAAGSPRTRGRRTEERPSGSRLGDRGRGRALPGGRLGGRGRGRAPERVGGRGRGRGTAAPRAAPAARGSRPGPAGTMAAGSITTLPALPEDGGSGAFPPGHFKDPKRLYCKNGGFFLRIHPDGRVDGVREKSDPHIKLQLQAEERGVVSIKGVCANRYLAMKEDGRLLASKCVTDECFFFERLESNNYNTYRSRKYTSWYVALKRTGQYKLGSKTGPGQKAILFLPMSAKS
A short description of assay [7]: mitochondrial membrane potential change in A549 cells, profiling panel, cell-based, JC-1 fluorescence, basal, 24 h, 100 nL (AID 1138).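 Also: A549 lung adenocarcinoma cells under basal conditions with no added stimulus; test concentration not given here.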 Particulars: higher = more signal.
In assay [8] the test system is Lefty1. Briefly: Lefty1 binders on small-molecule microarrays, primary screen, biochemical, small-molecule microarray, 635/667 nm fluorescence (AID 1139). Particulars: small-molecule microarray binding, fluorescence 635/667; higher = more signal.
Assay [9] relates to wheat germ agglutinin (Triticum aestivum), Alexa647-labelled. As to the kind of experiment: wheat germ agglutinin binders on compound microarrays, profiling panel, artefact control for SMM control-protein annotation, biochemical, small-molecule microarray, 635/667 nm fluorescence (AID 1140).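 Also: score merges 667 nm feature emission with signal to noise over triplicate slides.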 Particulars: WGA-A647 binding, 635 nm fluorescence, higher = more signal.
The target of assay [10] is Luciferin 4-monooxygenase (Photinus pyralis) (UniProt P08659). Briefly: firefly luciferase enzyme inhibitors, primary screen, biochemical, luminescence, purified enzyme, 2006 set (AID 1141).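 Also: cell-free assay with purified firefly luciferase at 100 ng per well in PBS; test concentration not given here.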 The note with it: SteadyGlo luminescence, 30 min, higher = more signal, called active from +8 up or from −8 down.
Chain of Luciferin 4-monooxygenase (Photinus pyralis) (P08659 whole entry, looked up): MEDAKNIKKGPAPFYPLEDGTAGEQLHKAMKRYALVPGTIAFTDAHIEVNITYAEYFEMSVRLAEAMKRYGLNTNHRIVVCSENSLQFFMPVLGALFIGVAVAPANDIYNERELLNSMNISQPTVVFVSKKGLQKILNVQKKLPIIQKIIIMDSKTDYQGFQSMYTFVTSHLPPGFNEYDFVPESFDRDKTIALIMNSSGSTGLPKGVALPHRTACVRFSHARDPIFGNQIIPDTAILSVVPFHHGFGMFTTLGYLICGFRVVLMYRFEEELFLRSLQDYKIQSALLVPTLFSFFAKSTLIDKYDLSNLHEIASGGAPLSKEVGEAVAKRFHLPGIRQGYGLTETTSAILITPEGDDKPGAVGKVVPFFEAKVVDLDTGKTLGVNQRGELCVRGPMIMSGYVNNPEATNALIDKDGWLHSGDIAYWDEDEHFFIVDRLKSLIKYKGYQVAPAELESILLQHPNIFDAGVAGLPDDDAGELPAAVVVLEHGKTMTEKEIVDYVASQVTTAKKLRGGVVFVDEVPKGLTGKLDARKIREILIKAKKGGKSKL
The subject of assay [11] is Wnt5a (protein binding on small-molecule microarray). Briefly: Wnt5a binders on small-molecule microarray, primary screen, biophysical, 635/667 nm fluorescence (AID 1142).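 Also: fluorescence read at 667 nm with signal to noise per printed feature.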 The note with it: 635 nm fluorescence, higher = more signal.
Assay [12] in a line: cell viability in Huh7 cells, primary screen, cytotoxicity control for HCV replication inhibitor project, CellTiter-Glo luminescence, basal, 48 h (AID 1143).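 Also: Huh7 hepatoma cells carrying a hepatitis C replication reporter with no stimulus; test concentration not given here.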 The note with it: Huh7 HCV replicon, higher = more signal, called active from +8 up or from −8 down. In general terms: In ATP-based viability assays light output follows the ATP content of the culture.
The nature of assay [13]: P. aeruginosa biofilm formation inhibitors, primary screen, PAO1 strain, BacTiter-Glo luminescence, LB-PBS (AID 1144). Particulars: 12 h, higher = more signal.
Assay [14] can be described thus: CREB reporter modulators without forskolin, primary screen, cell-based, PC12, CRE-LacZ reporter, unstimulated (AID 1145). Particulars: no forskolin, luminescence, 4.5 h, higher = more signal, called active from +8 up or from −8 down.
Assay [15] is described as follows: CREB reporter modulators under forskolin, primary screen, cell-based, PC12, CRE-LacZ reporter, forskolin-stimulated (AID 1146).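 Also: PC12 cells with 6xCRE LacZ reporter stimulated by forskolin 10 µM; beta-galactosidase reporter signal reflecting CREB driven transcription.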 Particulars: luminescence, 4.5 h, higher = more signal, called active from +8 up or from −8 down.
Assay [16] concerns the target Streptavidin (Streptomyces avidinii) (UniProt P22629). Briefly: streptavidin binders on small-molecule microarray, primary screen, artefact control for SMM compound annotation, biophysical, 635/667 nm fluorescence (AID 1147).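 Also: signal reflects streptavidin binding to arrayed compounds as a control protein.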 The note with it: streptavidin binding, higher = more signal.
A short description of assay [17]: small-molecule binders of probe aInhba, primary screen, biochemical, small-molecule microarray, 635/667 nm fluorescence (AID 1148).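 Also: score merges 667nm spot fluorescence with signal-to-noise for antibody binding to printed compounds.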 Particulars: higher = more signal.
In assay [18] the target is Torsin-1A (Homo sapiens) (UniProt O14656). As to the kind of experiment: torsin A binders from cell lysate, primary screen, small-molecule microarray, wild-type, 635/667 nm (AID 1149). The note with it: COS7 hTOR1A-WT lysate, 635 nm fluorescence, higher = more signal.
Chain of Torsin-1A (Homo sapiens) (O14656 whole entry, looked up): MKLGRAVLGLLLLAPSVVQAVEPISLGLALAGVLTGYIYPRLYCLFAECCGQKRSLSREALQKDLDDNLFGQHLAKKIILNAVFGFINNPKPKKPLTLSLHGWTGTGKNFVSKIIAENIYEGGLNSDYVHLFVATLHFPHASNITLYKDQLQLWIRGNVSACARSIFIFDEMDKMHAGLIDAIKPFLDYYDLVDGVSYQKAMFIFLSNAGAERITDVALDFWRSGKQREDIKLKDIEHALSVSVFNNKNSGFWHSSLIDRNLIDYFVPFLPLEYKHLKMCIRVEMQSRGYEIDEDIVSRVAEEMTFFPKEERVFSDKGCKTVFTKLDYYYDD
Assay [19] has the same target. Briefly: small-molecule binders of mutant TOR1A in lysate, primary screen, cell lysate, small-molecule microarray, COS7 lysate, 635/667 nm fluorescence (AID 1150).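 Also: score pools 667 nm emission and signal to noise measuring lysate protein binding.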 Particulars: COS7 hTOR1A mutant lysate, 635 nm fluorescence, higher = more signal.
Assay [20] deals with Sonic hedgehog protein (Shh). Briefly: small-molecule binders of Shh protein, primary screen, biochemical, small-molecule microarray, 635/667 nm fluorescence (AID 1151).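 Also: Shh protein binding to compounds spotted on small-molecule microarray slides; score combines spot fluorescence intensity with signal-to-noise across triplicate slides.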 The note with it: small-molecule microarray binding, 635 nm fluorescence; higher = more signal.

The source made the active and inactive calls. Unless noted, no rule for the calls is given here.

Chain of Streptavidin (Streptomyces avidinii) (P22629 whole entry, looked up): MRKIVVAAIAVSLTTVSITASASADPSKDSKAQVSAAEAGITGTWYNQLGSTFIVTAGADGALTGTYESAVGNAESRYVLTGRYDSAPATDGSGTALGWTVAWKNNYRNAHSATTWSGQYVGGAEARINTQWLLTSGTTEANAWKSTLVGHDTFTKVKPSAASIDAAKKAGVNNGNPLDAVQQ

On to `O=C(O)[C@H]1C[C@H]2C(=O)N3CCC[C@H]3C(=O)N2[C@H]1c1ccc(O)cc1`, for which the composite z-score in assay [1] was 0.0617; in [2] it was -0.94; in assay [3], -0.222; in [4], -1.83; in assay [5], -0.374; in assay [6] it was -0.879. Further, the composite z-score in assay [8] is -0.801; in [9], -0.842; in assay [11] it was -0.32; in assay [16], -1.29; in assay [17] it was -0.122; in assay [18], 0.244. Further, the composite z-score in [19] worked out at 0.109; in [20], 0.0164. The z-score in assay [7] is 1.62; in [10], -2.53 (inactive); in assay [12], -0.44 (inactive); in assay [13], -0.0598 (inactive); in [14], -0.122 (inactive); in [15], -0.233 (inactive).

With `CN1C(=O)C2C=CC(C(O)c3ccccc3)N(N3CCCCC3)C2C1=O` (stereo not given), the composite z-score in assay [1] is 0.841; in assay [2], 1.04; in assay [3], 0.352; in assay [4] it was 0.412; in [5], 0.602; in assay [6] it was -0.234. Further, the composite z-score was 0.0104 in [8]; 0.573 in [9]; 0.691 in [11]; 0.479 in [16]; 0.0301 in [17]; 0.305 in [18]. Further, the composite z-score in assay [19] is 1.14; in [20], -0.689. In addition, the z-score in assay [7] was 0.0958; in [10] it was -0.136 (inactive); in [12], 0.573 (inactive); in assay [13], -0.127 (inactive); in assay [14], 0.819 (inactive); in assay [15], 0.584 (inactive).

Turning to `C=CCC(OC(C)=O)[C@@H]1[C@@H](N(Cc2cc3ccccc3o2)C(=O)Cc2ccc(OC)cc2)c2cc(OCCCO)ccc2N1C(=O)c1ccc2ccccc2c1` (stereo not given in full), the composite z-score was 0.19 in [1]; -0.491 in assay [2]; 0.115 in assay [3]; -1.19 in [4]; 0.2 in assay [5]; -0.568 in assay [6]. In addition, the composite z-score in [8] is 0.128; in assay [9], 0.757; in assay [11], -0.252; in [16] it was -0.277; in assay [17] it was -0.0791; in [18] it was -0.748. The composite z-score in [19] was -0.502; in assay [20], 0.688. Besides, the z-score is -0.319 in assay [7]; 0.148 (inactive) in assay [10]; -1.58 (inactive) in assay [12]; -0.352 (inactive) in assay [13]; 1.41 (inactive) in assay [14]; 0.368 (inactive) in assay [15].

Regarding `NC(=O)N1C(=O)C2C(C1=O)C1C=C(CCCO)C2C(C2CC2)N1Cc1cc2c(cc1Br)OCO2` (stereo not given), the composite z-score in assay [1] was 1.06; in assay [2], -1.06; in [3], 0.164; in [4], 0.928; in assay [5], 0.246; in [6], -0.407. Moreover, the composite z-score in assay [8] was 0.969; in assay [9] it was 0.847; in assay [11] it was -0.219; in assay [16], 0.129; in [17], -0.157; in assay [18], 0.0457. The figures for the composite z-score in assay [19] and in assay [20] were 0.28 and 0.195, respectively. In addition, the z-score in assay [7] is 0.158; in assay [10], -1.13 (inactive); in [12], -0.387 (inactive); in assay [13] it was 1.44 (inactive); in assay [14], 4.37 (inactive); in assay [15] it was 0.0317 (inactive).

On to `C=CC[C@@]1(C(=O)N2CCCCC2)N=C(c2ccc(OCCCO)cc2)O[C@@H]1c1ccccc1CN=[N+]=[N-]`, for which the composite z-score in [1] amounted to 2.75; in assay [2] it was 1.27; in assay [3], 0.398; in assay [4], 1.02; in assay [5], 1.37; in assay [6], 0.288. For the same compound, the composite z-score is 0.484 in assay [8]; 0.768 in assay [9]; 0.381 in assay [11]; 1.77 in assay [16]; 0.233 in assay [17]; 0.342 in assay [18]. For the same compound, the composite z-score amounted to 0.711 in assay [19] and 0.466 in [20]. Moreover, the z-score in assay [7] is -0.0114; in assay [10] it was -1.37 (inactive); in assay [12] it was -4.96 (inactive); in assay [13] it was -0.703 (inactive); in [14], 3.77 (inactive); in assay [15], 0.51 (inactive).

Source of the values: PubChem BioAssay.
